This assay in a line: human cervical cancer cell viability loss – 24 h, plate reader, dry powder, cytotoxicity control, dose response (AID 686928). Particulars: HeLa cytotoxicity; series mostly up to 50 µM.

SMILES strings stand for the structures. Entries with a potency or affinity are not part of this list. Calls of active or inactive are those of the source. The rule behind the calls is not given here.

Take `CCn1nnnc1N`: the call was inactive.
Then `CCCCCCCCCC(=O)C(O)CC` (configuration not stated), with “inactive”.

Source of the values: PubChem BioAssay AID686928 (Broad Institute, 2013).
